In PubChem BioAssay (Tox21):
A number with no mark means an inactive call. Results filed as inconclusive are left out. Where a call stands in place of a potency, no number is given. Activity calls are given as the source filed them. Unless noted, the call rests on the fitted dose curve; in most records, active means well fitted curve in the direction sought with a large enough effect in the repeat runs; inconclusive means weak or mixed curves; inactive means no such curve, though single readings can be large; an effect the other way counts as inactive or inconclusive.

Assays:
[1] = target: Thyrotropin receptor (Homo sapiens) (UniProt P16473); test: qHTS assay to identify small molecule antagonists of the thyroid stimulating hormone receptor (TSHR) signaling pathway (AID 1259385; calls by dose curve; further: nearly all actives have a fitted effect of over 20% in size)
In short: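 Antagonist mode: compound-treated TSHR-expressing HEK293 cells were stimulated with 1.5 ng/mL TSH (final) in presence of Ro20-1724 for 30 min at RT. HTRF cAMP detection after 1 h; each compound tested at 15 concentrations, triplicate.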

[2] = qHTS assay to identify small molecule agonists of the estrogen receptor alpha (ER-alpha) signaling pathway in the presence of an antagonist - cell viability counter screen (AID 1259386);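 further: series mostly up to about 92 µM; cells exposed to compounds for 22 h at 37 °C before the viability read; nearly all actives have a fitted effect of over 30% in size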
In short: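 ICI-182,780 at 10.0nM final accompanies the compound titration (15 concentrations, 22hr, 37C) on VM7Luc4E2 cells. The CellTiter-Fluor fluorescence readout runs in the same wells as the luciferase assay.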

[3] = target: Progesterone receptor (Homo sapiens) (UniProt P06401); test: qHTS assay to identify small molecule agonists of the progesterone receptor (PR) signaling pathway (AID 1346784; calls by dose curve; further: nearly all actives have a fitted effect of over 30% in size; further: potency means the concentration at half of the fitted maximal effect)
In short: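 Beta-lactamase reporter read-out: after 16 hr compound treatment at 37C and a further 2 hr at room temperature with LiveBLAzer B/G FRET substrate, fluorescence was measured in PR-UAS-bla HEK 293T cells grown in 2% charcoal-stripped serum.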

[4] = target: Progesterone receptor (Homo sapiens) (UniProt P06401); test: qHTS assay to identify small molecule antagonists of the progesterone receptor (PR) signaling pathway (AID 1346795; active means well fitted inhibition curve with a large enough effect in the signal ratio in the repeat runs, not every such curve was filed as active; the % refers to the signal ratio)
In short: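 Read-out is fluorescence from the LiveBLAzer B/G FRET substrate, cleaved by a UAS-controlled beta-lactamase in PR-UAS-bla HEK293T cells after 16 hr exposure to compound plus 1 nM promegestone (final), followed by 2 hr at room temperature.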

[5] = qHTS assay to identify small molecule antagonists of the TGF-beta/Smad signaling pathway - cell viability counter screen (AID 1346824); further: nearly all actives have a fitted effect of over 50% in size
In short: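 Cytotoxicity counter-screen run in the same wells as the beta-lactamase Smad reporter read: CellTiter-Glo luminescence after 30 min at room temperature. HEK 293T SBE-bla cells had 5 hr compound exposure at 37 C with TGF-beta1 (0.25 ng/mL stock).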

[6] = qHTS assay to identify small molecule agonists of the TGF-beta/Smad signaling pathway - cell viability counter screen (AID 1346829); further: top concentration of the series differs between compounds; nearly all actives have a fitted effect of over 45% in size
In short: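 Here the cytotoxicity of library compounds is measured in SBE-bla HEK 293T cells treated for 5 hr, using CellTiter-Glo added to wells already read for the beta-lactamase reporter.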

[7] = qHTS assay to identify small molecule agonists of the TGF-beta/Smad signaling pathway (AID 1346859; active means well fitted activation curve with a large enough effect in the signal ratio in the repeat runs, not every such curve was filed as active; the % refers to the signal ratio; further: series mostly up to about 77 µM)
In short: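 SBE-bla HEK 293T, 4,000 cells/well, plated o/n; cpd in DMSO, 5 hr, 37 C/5% CO2; B/G FRET substrate 2 hr RT; ex 405, em 460/530 nm.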

[8] = Human pregnane X receptor (PXR) small molecule agonists, qHTS cell viability counter screen (AID 1346977); further: nearly all actives have a fitted effect of over 50% in size
In short: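 PXR-Luc HepG2, 2,000 cells/well, 5% charcoal-stripped FBS; 5hr settle; cpd 24hr, 37C/5% CO2; CellTiter-Fluor at 23hr, read 1hr later (fluorescence).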

[9] = Caspase-3/7 induction in HepG2 cells by small molecules, qHTS assay (AID 1346978); further: nearly all actives have a fitted effect of over 15% in size
In short: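 Caspase-3/7 induction was measured by Caspase-Glo 3/7 luminescence (30 min, room temperature) after a 17 hr compound exposure of wild-type HepG2 cells seeded at 2,000 per well and pre-incubated 5 hr.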

[10] = Caspase-3/7 induction in CHO-K1 cells by small molecules, qHTS cell viability counter screen (AID 1346979); further: nearly all actives have a fitted effect of over 35% in size; further: potency means the concentration at half of the fitted maximal effect
In short: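 Cells (CHO-K1, wild type) are plated at 1,500 per well and incubated 5hr. Test compounds in DMSO are then pinned in, followed by 16hr at 37C and 5% CO2. Viability is read by CellTiter-Fluor fluorescence after 1hr.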

[11] = Caspase-3/7 induction in CHO-K1 cells by small molecules, qHTS assay (AID 1346980); further: nearly all actives have a fitted effect of over 15% in size
In short: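 Luminescent Caspase-Glo 3/7 read (30min, room temperature) quantified apoptosis induction. Cells were wild-type CHO-K1, treated with compound for 17hr at 37 C and 5% CO2.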

[12] = Caspase-3/7 induction in HepG2 cells by small molecules, qHTS cell viability counter screen (AID 1346981); further: series mostly up to about 92 µM; nearly all actives have a fitted effect of over 30% in size
In short: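 Multiplexed with the caspase-3/7 assay: HepG2 cells, 16 hr compound treatment, CellTiter-Fluor viability detection by fluorescence.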

[13] = target: Nuclear receptor subfamily 1 group I member 2 (Homo sapiens) (UniProt O75469); test: Human pregnane X receptor (PXR) small molecule agonists, qHTS assay (AID 1346982); further: nearly all actives have a fitted effect of over 35% in size; further: potency means the concentration at half of the fitted maximal effect
In short: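 We seeded PXR-Luc HepG2 cells in assay medium containing 5% charcoal-stripped FBS, added compounds 5 hr later, incubated 24 hr, and read luminescence with ONE-Glo reagent.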

[14] = qHTS assay to identify small molecule agonists of the progesterone receptor (PR) signaling pathway - cell viability counter screen (AID 1346799; calls by dose curve; further: nearly all actives have a fitted effect of over 45% in size)
In short: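 Luminescence from CellTiter-Glo, added after the beta-lactamase FRET read in the same wells, gave cytotoxicity in PR-UAS-bla HEK293T cells treated with compounds for 16 hr at 37C.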

[15] = target: Thyrotropin-releasing hormone receptor (Homo sapiens) (UniProt P34981); test: qHTS assay to identify small molecule antagonists of the thyrotropin-releasing hormone receptor (TRHR) signaling pathway (AID 1346877; active means well fitted inhibition curve with a large enough effect in the repeat runs, not every such curve was filed as active; further: series mostly up to about 51 µM)
In short: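 Screening used HEK293 cells engineered with TRHR, with a brief 5 min room-temperature compound exposure preceding addition of TRH to 1 nM. The read-out was kinetic calcium-dye fluorescence, concentration-response from 15 doses in triplicate.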

[16] = target: Thyrotropin-releasing hormone receptor (Homo sapiens) (UniProt P34981); test: qHTS assay to identify small molecule agonists of the thyrotropin-releasing hormone receptor (TRHR) signaling pathway (AID 1346891; calls by dose curve; further: series mostly up to about 58 µM)
In short: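 Intracellular calcium rise, read as fluorescence every second for 3 min, served as the agonist signal in dye-loaded HEK293 cells expressing TRHR; each compound ran at 15 concentrations in triplicate.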

[17] = target: Cytochrome P450 2D6 (Homo sapiens) (UniProt P10635); test: Cytochrome P450 Family 2 Subfamily D Member 6 (CYP2D6) small molecule antagonists: luciferase reporter qHTS assay (AID 1671196); further: nearly all actives have a fitted effect of over 50% in size; further: potency means the concentration at half of the fitted maximal effect
In short: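 Luminescence (RLU), read 20 min after detection reagent, indicated CYP2D6 conversion of proluciferin to luciferin during a 1 h NADPH-dependent reaction at room temperature.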

[18] = target: Nuclear receptor subfamily 1 group I member 2 (Rattus norvegicus) (UniProt Q9R1A7); test: Rat pregnane X receptor (rPXR) activation by small molecules, qHTS assay (AID 1346983); details: rPXR luciferase reporter cells, One-Glo luminescence, 24 h; max activation: hits give high values; further: nearly all actives have a fitted effect of over 20% in size
In short: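 Luminescent readout (One-Glo luciferase, 30 min room temperature) followed 24 hr compound treatment at 37 C of rPXR cells plated 2,000 per well and preincubated 5hr; qHTS format with compounds delivered in DMSO.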

[19] = target: Nuclear receptor subfamily 1 group I member 2 (Homo sapiens) (UniProt O75469); test: CYP3A4 induction through human pregnane X receptor (PXR) by small molecules, qHTS assay (AID 1346984); further: nearly all actives have a fitted effect of over 40% in size
In short: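 qHTS, concentration-response format: HepG2 DPX-2 line, PXR/CYP3A4-luc. Exposure 24 h, 37C. Substrate Luciferin-IPA 3uM final, 3 h. Detection One-Glo, 30 min RT.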

[20] = qHTS assay to identify small molecule antagonists of the progesterone receptor (PR) signaling pathway - cell viability counter screen (AID 1346798);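 further: HEK293T PR-UAS-bla cells stimulated with the agonist R5020; series mostly up to about 92 µM; nearly all actives have a fitted effect of over 50% in size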
In short: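 HEK293T PR-UAS-bla, 2% charcoal-stripped FBS; 4 hr pre-plate; cpd + R5020, 16 h 37C; LiveBLAzer read first; then CellTiter-Glo 30 min RT, luminescence.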

Cytochrome P450 2D6 (Homo sapiens), sequence (P10635 whole entry, looked up): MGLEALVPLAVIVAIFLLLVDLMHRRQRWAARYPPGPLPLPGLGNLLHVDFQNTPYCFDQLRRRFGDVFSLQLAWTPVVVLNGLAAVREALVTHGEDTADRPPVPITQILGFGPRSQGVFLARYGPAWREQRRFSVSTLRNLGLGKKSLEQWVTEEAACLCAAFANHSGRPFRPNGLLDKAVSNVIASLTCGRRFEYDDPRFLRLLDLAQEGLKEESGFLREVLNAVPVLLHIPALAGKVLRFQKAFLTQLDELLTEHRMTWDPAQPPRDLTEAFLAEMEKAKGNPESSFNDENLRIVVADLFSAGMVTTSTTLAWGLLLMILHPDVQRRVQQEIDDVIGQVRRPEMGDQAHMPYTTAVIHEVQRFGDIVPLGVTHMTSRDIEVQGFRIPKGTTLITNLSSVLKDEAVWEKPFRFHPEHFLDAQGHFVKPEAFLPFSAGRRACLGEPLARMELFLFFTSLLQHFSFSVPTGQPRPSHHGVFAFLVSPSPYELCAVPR
Thyrotropin receptor (Homo sapiens), sequence (P16473 whole entry, looked up): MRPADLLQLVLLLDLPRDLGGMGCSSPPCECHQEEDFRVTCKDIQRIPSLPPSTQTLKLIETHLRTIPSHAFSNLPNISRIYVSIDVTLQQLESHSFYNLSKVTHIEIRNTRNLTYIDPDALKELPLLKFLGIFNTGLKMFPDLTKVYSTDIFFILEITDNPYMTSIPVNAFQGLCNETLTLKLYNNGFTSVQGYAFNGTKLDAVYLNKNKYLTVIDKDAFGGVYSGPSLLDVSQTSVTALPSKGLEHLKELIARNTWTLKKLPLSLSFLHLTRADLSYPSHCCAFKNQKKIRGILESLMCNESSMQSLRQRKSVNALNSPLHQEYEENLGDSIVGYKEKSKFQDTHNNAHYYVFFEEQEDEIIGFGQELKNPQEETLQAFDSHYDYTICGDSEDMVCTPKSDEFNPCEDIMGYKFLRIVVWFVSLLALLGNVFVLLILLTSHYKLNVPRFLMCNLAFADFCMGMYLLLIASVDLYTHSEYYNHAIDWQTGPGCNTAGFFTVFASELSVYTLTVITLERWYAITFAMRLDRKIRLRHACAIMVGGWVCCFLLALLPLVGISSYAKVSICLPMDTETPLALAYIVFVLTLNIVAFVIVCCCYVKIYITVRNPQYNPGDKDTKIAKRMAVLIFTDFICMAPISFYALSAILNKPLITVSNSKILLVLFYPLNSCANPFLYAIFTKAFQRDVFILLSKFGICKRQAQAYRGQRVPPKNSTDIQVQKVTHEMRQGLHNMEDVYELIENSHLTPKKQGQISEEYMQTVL
Thyrotropin-releasing hormone receptor (Homo sapiens), sequence (P34981 whole entry, looked up): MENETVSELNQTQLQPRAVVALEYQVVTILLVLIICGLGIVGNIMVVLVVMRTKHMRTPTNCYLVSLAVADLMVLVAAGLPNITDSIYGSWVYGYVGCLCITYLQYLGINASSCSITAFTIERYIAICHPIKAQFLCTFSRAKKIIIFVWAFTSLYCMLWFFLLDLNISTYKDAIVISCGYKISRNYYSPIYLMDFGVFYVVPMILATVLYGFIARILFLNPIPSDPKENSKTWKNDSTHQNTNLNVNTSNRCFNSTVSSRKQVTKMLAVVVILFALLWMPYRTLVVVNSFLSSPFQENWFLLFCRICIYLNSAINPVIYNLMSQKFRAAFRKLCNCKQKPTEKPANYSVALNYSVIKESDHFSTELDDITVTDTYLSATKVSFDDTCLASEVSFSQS
Progesterone receptor (Homo sapiens), sequence (P06401 whole entry, looked up): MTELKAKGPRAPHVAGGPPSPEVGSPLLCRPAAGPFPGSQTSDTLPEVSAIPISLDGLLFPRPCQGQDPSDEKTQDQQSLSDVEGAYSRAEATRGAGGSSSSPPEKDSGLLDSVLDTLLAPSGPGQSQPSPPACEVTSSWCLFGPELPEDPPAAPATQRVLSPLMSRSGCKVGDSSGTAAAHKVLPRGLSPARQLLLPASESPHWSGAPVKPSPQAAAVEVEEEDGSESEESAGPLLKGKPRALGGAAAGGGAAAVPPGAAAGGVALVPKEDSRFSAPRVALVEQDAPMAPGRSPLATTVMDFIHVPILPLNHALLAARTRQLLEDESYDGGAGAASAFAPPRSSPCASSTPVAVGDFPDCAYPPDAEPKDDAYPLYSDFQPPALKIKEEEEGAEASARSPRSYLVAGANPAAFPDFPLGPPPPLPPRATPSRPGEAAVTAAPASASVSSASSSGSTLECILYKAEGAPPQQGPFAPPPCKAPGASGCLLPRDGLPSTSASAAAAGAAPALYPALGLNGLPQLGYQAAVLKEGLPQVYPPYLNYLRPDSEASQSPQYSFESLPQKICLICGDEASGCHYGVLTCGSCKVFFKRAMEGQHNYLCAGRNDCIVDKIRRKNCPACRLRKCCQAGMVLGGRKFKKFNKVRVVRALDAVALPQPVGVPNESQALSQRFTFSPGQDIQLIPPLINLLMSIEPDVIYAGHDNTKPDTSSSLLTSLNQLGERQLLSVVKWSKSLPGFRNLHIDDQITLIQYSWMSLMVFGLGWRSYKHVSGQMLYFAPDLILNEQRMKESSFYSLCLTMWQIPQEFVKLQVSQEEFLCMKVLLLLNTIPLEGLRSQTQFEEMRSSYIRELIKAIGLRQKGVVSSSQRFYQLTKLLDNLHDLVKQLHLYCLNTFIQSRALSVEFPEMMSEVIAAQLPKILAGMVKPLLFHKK
Nuclear receptor subfamily 1 group I member 2 (Homo sapiens), sequence (O75469 whole entry, looked up): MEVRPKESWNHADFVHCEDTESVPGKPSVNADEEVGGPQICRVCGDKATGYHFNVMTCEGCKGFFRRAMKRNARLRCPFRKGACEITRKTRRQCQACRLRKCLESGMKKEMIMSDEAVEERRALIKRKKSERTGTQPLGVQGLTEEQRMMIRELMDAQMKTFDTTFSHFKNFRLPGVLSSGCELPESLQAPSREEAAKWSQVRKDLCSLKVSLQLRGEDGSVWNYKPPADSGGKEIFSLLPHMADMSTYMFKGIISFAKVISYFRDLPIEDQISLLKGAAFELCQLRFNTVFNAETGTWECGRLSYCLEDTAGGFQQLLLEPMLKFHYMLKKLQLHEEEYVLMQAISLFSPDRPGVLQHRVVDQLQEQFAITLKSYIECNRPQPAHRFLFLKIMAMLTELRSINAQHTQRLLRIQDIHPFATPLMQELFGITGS
Nuclear receptor subfamily 1 group I member 2 (Rattus norvegicus), sequence (Q9R1A7 whole entry, looked up): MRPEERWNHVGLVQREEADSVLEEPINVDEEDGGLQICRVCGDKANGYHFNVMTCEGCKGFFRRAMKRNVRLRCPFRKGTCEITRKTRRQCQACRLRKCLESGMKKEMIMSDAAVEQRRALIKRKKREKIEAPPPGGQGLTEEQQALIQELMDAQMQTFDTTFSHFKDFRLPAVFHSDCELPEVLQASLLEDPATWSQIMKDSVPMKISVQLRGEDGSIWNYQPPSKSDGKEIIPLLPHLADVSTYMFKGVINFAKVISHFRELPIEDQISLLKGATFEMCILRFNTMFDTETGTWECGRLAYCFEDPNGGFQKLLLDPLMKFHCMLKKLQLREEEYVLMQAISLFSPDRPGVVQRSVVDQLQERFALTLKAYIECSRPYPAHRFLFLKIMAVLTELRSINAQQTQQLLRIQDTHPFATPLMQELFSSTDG

SMILES	Potency [1]	Potency [2]	Potency [3]	Potency [4]	outcome [5]	Potency [6]	Potency [7]	Potency [8]	Potency [9]	Potency [10]	outcome [11]	Potency [12]	Potency [13]	Potency [14]	outcome [15]	outcome [16]	Potency [17]	max activation [18] [%]	Potency [19]	Potency [20]
O=C(C(=O)c1ccco1)c1ccco1	inactive	inactive	2.75 µM (active)	inactive	inactive	inactive	inactive	inactive	inactive	inactive	inactive	inactive	inactive	–	–	–	–	–	–	–
COC(C)(C)OC	inactive	inactive	inactive	inactive	inactive	inactive	inactive	–	inactive	inactive	inactive	inactive	inactive	inactive	inactive	inactive	inactive	–	–	–
CC(=O)Oc1cccc(O)c1	inactive	inactive	inactive	inactive	inactive	inactive	inactive	inactive	inactive	inactive	–	inactive	inactive	inactive	inactive	inactive	inactive	-5.99	inactive	–
CC(C)(C)C1(CCc2ccc(Cl)cc2)CO1 (configuration not stated)	inactive	inactive	inactive	–	inactive	inactive	inactive	inactive	inactive	–	inactive	inactive	–	inactive	inactive	inactive	–	–	–	inactive
CC(C)N(C)C	inactive	inactive	inactive	inactive	–	inactive	inactive	–	inactive	inactive	inactive	inactive	inactive	inactive	inactive	inactive	inactive	–	–	–
Cc1ccccc1S(N)(=O)=O	inactive	inactive	inactive	inactive	inactive	inactive	inactive	inactive	inactive	inactive	inactive	inactive	inactive	inactive	inactive	inactive	inactive	–	–	–
CSSc1ccoc1C	inactive	inactive	inactive	inactive	inactive	inactive	inactive	inactive	inactive	–	inactive	inactive	–	inactive	inactive	inactive	inactive	–	–	–
CCCCCCC(CO)CCCC (configuration not stated)	inactive	inactive	inactive	inactive	inactive	inactive	inactive	inactive	inactive	inactive	inactive	inactive	inactive	inactive	inactive	inactive	inactive	–	–	–
CCCCCCC(O)CCOC(C)=O (configuration not stated)	inactive	inactive	inactive	inactive	inactive	inactive	inactive	inactive	inactive	inactive	inactive	inactive	inactive	inactive	inactive	inactive	inactive	–	–	–
O=C(NC(Cc1cc(=O)[nH]c2ccccc12)C(=O)O)c1ccc(Cl)cc1 (configuration not stated)	inactive	inactive	inactive	inactive	inactive	inactive	inactive	inactive	inactive	–	–	inactive	inactive	inactive	inactive	inactive	inactive	-0.429	inactive	–
CCCCOCCOC(=O)c1cccnc1	inactive	inactive	inactive	inactive	inactive	inactive	inactive	inactive	inactive	–	inactive	inactive	inactive	–	inactive	inactive	–	–	–	–
Cc1oc(=O)oc1COC(=O)[C@@H]1N2C(=O)[C@@H](NC(=O)[C@H](N)c3ccccc3)[C@H]2SC1(C)C	inactive	inactive	inactive	inactive	inactive	inactive	inactive	inactive	inactive	inactive	inactive	inactive	inactive	inactive	inactive	inactive	inactive	–	–	–
O=C(O)CO	inactive	inactive	inactive	inactive	inactive	inactive	inactive	inactive	inactive	inactive	inactive	inactive	inactive	inactive	inactive	inactive	inactive	–	–	–
O=C1[C@@H]2[C@H]3CC[C@H](C3)[C@@H]2C(=O)N1CCCCN1CCN(c2ncccn2)CC1	inactive	inactive	inactive	inactive	inactive	inactive	inactive	inactive	inactive	inactive	inactive	inactive	inactive	inactive	–	–	12.3 µM (active)	–	–	–
CC(=O)NNC(C)=O	inactive	inactive	inactive	inactive	inactive	inactive	inactive	–	inactive	inactive	inactive	inactive	inactive	inactive	inactive	inactive	inactive	–	–	–
CNC1CCCN(c2c(F)cc3c(=O)c(C(=O)O)cn(C4CC4)c3c2OC)C1 (configuration not stated)	inactive	inactive	inactive	inactive	inactive	inactive	inactive	inactive	inactive	–	–	inactive	inactive	inactive	–	–	inactive	-1.63	inactive	–
COC(=O)c1sccc1S(N)(=O)=O	inactive	inactive	inactive	inactive	inactive	inactive	inactive	–	inactive	inactive	inactive	inactive	inactive	inactive	–	–	–	–	–	–
Cc1ccc(NC(=O)N(C)C)cc1NC(=O)N(C)C	inactive	inactive	inactive	inactive	inactive	inactive	inactive	–	inactive	inactive	inactive	inactive	–	inactive	inactive	inactive	inactive	–	–	–
CCOC(=O)N1CCC(Nc2ccc(Cl)cc2N)CC1	inactive	inactive	inactive	–	inactive	inactive	inactive	inactive	inactive	inactive	inactive	inactive	inactive	inactive	inactive	inactive	–	–	–	inactive
C=C(C)c1ccccc1	inactive	inactive	15.4 µM (active)	inactive	inactive	–	inactive	–	inactive	inactive	inactive	inactive	inactive	–	inactive	inactive	–	–	–	inactive
C[C@@H]1C[C@H]2[C@@H]3CCC4=CC(=O)C=C[C@]4(C)[C@@]3(F)[C@@H](O)C[C@]2(C)[C@@]1(O)C(=O)COP(=O)(O)O	inactive	inactive	inactive	–	inactive	inactive	inactive	inactive	inactive	inactive	inactive	inactive	inactive	inactive	inactive	inactive	inactive	–	–	inactive
CCCCCCC(O)CCCCCCCCCCC(=O)OC (configuration not stated)	inactive	inactive	inactive	inactive	inactive	–	inactive	inactive	inactive	–	inactive	inactive	inactive	inactive	inactive	inactive	inactive	–	–	–
CCCCCCCCCCCCCC(=O)OCC(O)CO (configuration not stated)	inactive	inactive	inactive	inactive	inactive	inactive	inactive	inactive	inactive	inactive	inactive	inactive	inactive	inactive	–	–	inactive	–	–	–
C1=CCC2CC=CC2C1 (configuration not stated)	inactive	inactive	inactive	inactive	inactive	inactive	inactive	inactive	inactive	–	inactive	inactive	54.4 µM (active)	inactive	inactive	inactive	inactive	–	–	–
CCCCCCCCCCCCCOS(=O)(=O)O	inactive	inactive	inactive	inactive	–	inactive	inactive	inactive	inactive	–	inactive	inactive	inactive	–	–	–	inactive	–	–	–
O=C(c1ccccc1)C1CCC1	inactive	inactive	inactive	–	inactive	inactive	inactive	inactive	inactive	inactive	inactive	inactive	inactive	–	inactive	inactive	inactive	–	–	inactive
N[C@@H](Cc1cc(I)c(O)c(I)c1)C(=O)O	inactive	–	inactive	inactive	inactive	inactive	inactive	inactive	inactive	23.7 µM (active)	–	inactive	inactive	inactive	inactive	inactive	inactive	–	–	inactive
ClC1=C(Cl)C1(Cl)Cl	inactive	–	inactive	inactive	inactive	inactive	inactive	inactive	inactive	inactive	inactive	inactive	inactive	inactive	inactive	inactive	inactive	–	–	inactive
CCOC(=O)c1ccc(NC(=O)CN2CCCCC2)cc1	inactive	inactive	–	–	inactive	inactive	inactive	–	inactive	–	inactive	inactive	23.7 µM (active)	–	–	–	17.4 µM (active)	–	–	inactive
CC(CN(CCN(CC(C)OCCO)CC(C)OCCO)CC(C)OCCO)OCCO (configuration not stated)	inactive	–	inactive	inactive	inactive	inactive	inactive	inactive	inactive	inactive	inactive	inactive	3.31 µM (active)	inactive	inactive	inactive	–	–	–	inactive
